The source of these data is PubChem BioAssay (EPA / NIEHS).

The AC50 is the concentration at which the activity in the assay is half-maximal.

Molecules are shown by their SMILES. Values joined by “and” are separate entries in the source; they are usually repeats but may differ in a detail not shown here. Equal values may be shown once. Records with an inconclusive call do not appear. Some structures have more than one record in an assay (separate samples or runs), and their calls can disagree. Active and inactive are the calls of the source. How the source made its calls: active means hit-call score of the fitted dose curve at least 0.9, where 1 is the maximum; inconclusive means response in the unintended direction; inactive means score below 0.9.

Sequence of Cellular tumor antigen p53 (Homo sapiens) (P04637 whole entry, looked up, the tested form may be a part): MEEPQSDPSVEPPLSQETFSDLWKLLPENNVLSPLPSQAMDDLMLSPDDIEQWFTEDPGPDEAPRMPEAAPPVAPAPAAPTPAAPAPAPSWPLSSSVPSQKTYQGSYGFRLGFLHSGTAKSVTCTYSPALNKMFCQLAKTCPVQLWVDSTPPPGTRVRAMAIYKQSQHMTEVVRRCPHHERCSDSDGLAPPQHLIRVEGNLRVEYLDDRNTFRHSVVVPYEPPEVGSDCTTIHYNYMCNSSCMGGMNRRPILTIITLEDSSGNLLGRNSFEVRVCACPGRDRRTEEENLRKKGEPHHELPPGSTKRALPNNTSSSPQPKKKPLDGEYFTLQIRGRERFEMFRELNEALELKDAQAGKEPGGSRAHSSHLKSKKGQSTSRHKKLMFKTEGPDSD

This assay has as its target Cellular tumor antigen p53 (Homo sapiens) (UniProt P04637). Briefly: TOX21_p53_BLA_p4_ratio: Tox21 HCT-116 p53 Agonism Beta-lactamase Assay, Ratio, Phase 4 (AID 2283601). The source says:
TOX21_p53_BLA_p4 is a cell-based, single-readout assay that uses HCT116, a human intestinal cell line, […] in a 1536-well plate.TOX21_p53_BLA_p4_ratio is an assay readout measuring reporter gene via receptor activity and designed using inducible reporter (beta lactamase induction) detected with GAL4 b-lactamase reporter gene. The signal is derived from the ratio of cleaved (ch2) to uncleaved (ch1)reporter gene substrate used as the measure of target activity.Data from the assay component TOX21_p53_BLA_p4_ratio was analyzed into 1 assay endpoint. This assay endpoint, TOX21_p53_BLA_p4_ratio, was analyzed in the positive analysis fitting direction relative to DMSO as the negative control and baseline of activity. Using a type of inducible reporter, gain-of-signal activity can be used to understand changes in the reporter gene as they relate to the gene TP53. Furthermore, this assay endpoint can be referred to as a primary readout, because this assay has produced multiple assay endpoints where this ratio serves a reporter gene function to understand target activity. To generalize the intended target to other relatable targets, this assay endpoint is annotated to the DNA binding intended target family, where the subfamily is tumor suppressor.
Thawing Method: Place 14 mL of pre-warmed thaw medium into a 15 mL of conical tub. Remove the vial of cells to be thawed from liquid nitrogen and thaw rapidly by placing at 37C in a water bath with gentle agitation for 1-2 minutes. Decontaminate the vial by wiping with 70% ethanol before opening in a biological safety cabinet. Transfer the vial contents drop-wise into 14 mL of thaw medium in a sterile 15-mL conical tub. Centrifuge cells at 900 rpm for 4 minutes and resuspend in thaw medium. Transfer contents to the T75 tissue culture flask containing Thaw Medium and place flask in a humidified 37C/5% CO2 incubator. Switch to growth medium at first passage.Propagation Method: Aspirate medium, rinse once in DPBS, add 0.25% Trypsin/EDTA and swirl to coat the cell evenly. Add an equal volume of Growth Medium to inactivate Trypsin after 2-3 minutes incubation at 37C. Centrifuge cells at 900 rpm for 4 minutes and resuspend in growth medium. Cell should be passage or fed at least twice a week.Assay Protocol: Harvest cells from culture in growth medium and resuspend in assay medium. 2.2 Dispense 4000 cells/5 uL/well into 1536-well black/clear bottom plates using a Multidrop dispenser. After the cells were incubated at 37C for 5 hours, 23 nL of compounds dissolved in DMSO were transferred to the assay plate by a PinTool resulting in a 217-fold dilution. Incubate the plates for 16 hours at 37C, 5% CO2. Add 1 uL of 6X LiveBLAzer FRET B/G (CCF4-AM) Substrate Mixture to each well using a BioRAPTR dispenser and incubate the plates at room temperature for 2 hours. Measure fluorescence intensity at 460 and 530 nm emission and 405 nm excitation by an Envision detector. Data is expressed as the ratio of 460nm/530nm emissions. Add 4 uL of Cell-titer Glo to each well using BioRAPTR and incubate the plates at room temperature for 2 hours. Measure fluorescence intensity by a VewLux plate reader.
Take `NC(=S)c1c(Cl)cccc1Cl`: the result was inactive. As for `CS(=O)(=O)Cl`, the outcome was inactive.

With `C[C@]12CC[C@H]3[C@@H](CC[C@@]45O[C@@H]4C(O)=C(C#N)C[C@]35C)[C@@H]1CC[C@@H]2O`, the outcome was inactive and the AC50 is 65.8 µM (active). On to `O=c1[nH]cc(N(CCCl)CCCl)c(=O)[nH]1`, for which the result was inactive. Consider `COc1ccc2[nH]cc(CCN(C(C)C)C(C)C)c2c1`, for which the result was inactive.

In the case of `CCCCCCCCCCCOC(=O)c1ccccc1C(=O)OCCCCCCCCCCC`, the result was inactive. For the compound `CCC1(c2cnc[nH]2)Cc2ccccc2C1`, the result was inactive.

`CC[C@@H](CO)NC(=O)[C@@H]1C=C2c3cccc4[nH]cc(c34)C[C@H]2N(C)C1`: the result was inactive.

Regarding `CNC(=O)Oc1cc(C)c(N(C)C)c(C)c1`, the result was inactive. Still for that read-out and setting: with `NP(N)(=O)NC(=O)c1ccc(F)cc1` the entry was “inactive”.

As to `C[C@]12C/C(=C/O)C(=O)C[C@@H]1CC[C@@H]1[C@@H]2CC[C@@]2(C)[C@H]1CC[C@]2(C)O`, the AC50 is 42.4 µM (active) and the result was inactive. For `O=NN1CCNCC1`, the result was inactive. `CCCCNP(N)(N)=S`: the result was inactive. Turning to `O=C1Nc2ccc(Cl)cc2C(c2ccccc2)=NC1O` (stereo not given), the result was inactive and the AC50 is 86.7 µM (active). Take `Cc1ccc(Cl)c(O)c1`: the result was inactive. In the case of `CCCCCCCCn1cc[n+](C)c1`, the outcome was inactive.

`Cc1ccc(OP(=O)(Oc2ccc(C)cc2)Oc2ccc(C)cc2)cc1` (tested in a mixture with another compound): the result was inactive. As to `N#CC(C#N)=NNc1cccc(Cl)c1`, the AC50 was 13.8 µM (active).

As to `O=C(O)c1ccccn1`, the outcome was inactive. Consider `O=C=NC1CCCCC1`, for which the result was inactive. `CCCCCCCCCCCCCC[P+](CCCCCC)(CCCCCC)CCCCCC`: the AC50 was 66 µM (active) and 48.6 µM (active). In the case of `CN[C@H]1C[C@@H](N)[C@H](O)[C@@H](O[C@@H]2O[C@H](CO)[C@H](O)[C@@H]3OC4(O[C@H]23)O[C@H](C(N)CO)[C@H](O)[C@H](O)C4O)[C@@H]1O` (stereo not given in full), the result was inactive. Turning to `CCCC[N+]1(C)[C@@H]2CC(OC(=O)[C@H](CO)c3ccccc3)C[C@H]1[C@@H]1O[C@@H]12` (stereo not given in full), the result was inactive.

Turning to `CCOC(=O)c1ncn2c1CN(C)C(=O)c1c(I)cccc1-2`, the result was inactive.

As to `CCC1(C)CC(=O)NC(=O)C1`, the outcome was inactive. On the same count and under the same terms, with `O=[N+]([O-])c1ccc2ccc3cccc4ccc1c2c34` the entry was “inactive”; with `N[C@@H](Cc1ccc(Oc2cc(I)c(O)c(I)c2)c(I)c1)C(=O)O`, “inactive”; with `O=C1NCN(c2ccccc2)C12CCN(CCCOc1ccc(F)cc1)CC2`, “inactive”. Turning to `C[C@@H]1CC[C@@]2(OC1)O[C@H]1[C@@H](O)[C@H]3[C@@H]4CC[C@H]5C[C@@H](O[C@@H]6O[C@H](CO)[C@H](O[C@@H]7O[C@H](CO)[C@@H](O)[C@H](O[C@@H]8OC[C@@H](O)[C@H](O)[C@H]8O)[C@H]7O[C@@H]7O[C@H](CO)[C@@H](O)[C@H](O[C@@H]8O[C@H](CO)[C@@H](O)[C@H](O)[C@H]8O)[C@H]7O)[C@H](O)[C@H]6O)[C@H](O)C[C@]5(C)[C@H]4CC[C@]3(C)[C@H]1[C@@H]2C`, the AC50 was 76.9 µM (active). Same read-out and setting: in the case of `CCCCCCCCCCCC[N+](C)(C)CCOc1ccccc1` it was 36.1 µM (active). For `O=C(O)C(Br)CBr` (stereo not given), the result was inactive. Consider `O=C1CC(=O)NC(=O)N1`, for which the outcome was inactive.

For `Clc1ccc(C2(Cn3cncn3)OCCO2)c(Cl)c1`, the outcome was inactive. As to `NCC(O)c1cccc(O)c1` (stereo not given), the result was inactive. For the compound `Cc1cc(C(C)(C)c2cc(C)c(O)c(C)c2)cc(C)c1O`, the AC50 is 74.3 µM (active). Regarding `C[C@]12CCC(=O)C(O)=C1CC[C@@H]1[C@@H]2CC[C@]2(C)C(=O)CC[C@@H]12`, the outcome was inactive. Consider `Cc1cccc(N)c1C`, for which the outcome was inactive.
